Assay results reported in PubChem BioAssay (NCI).
Compounds without any hit were thinned out: in the full panel of roughly 83,000, 20% have a hit.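 How to read the values: 0–100, growth inhibition (40 = 60% inhibited); 0, no net growth; -100 to 0, cell death (-40 = 40% of starting cells died; -100 = all dead).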 The source made the active and inactive calls.

Tested on: CCRF-CEM leukemia
Experiment: NCI-60 one-dose screen, 48 h (100 = growth as untreated, 0 = no growth, -100 = all killed)
Settings: 10 µM
Protocol: Growth inhibition of the CCRF-CEM human tumor cell line is measured as a screen for anti-cancer activity. Cells are grown in 96 well plates and exposed to the test compound for 48 hours. Compounds are tested at a single concentration, which is 10^-5 M for most compounds. The reported endpoint is percent growth (GI% or GIPRCNT), where numbers from 0 - 100% represent growth inhibition, and numbers from -100% - 0 represent cell death. For example, a value of 40 represents 60% growth inhibition. A value of 0 means no net growth occurred over the course of the experiment. A value of -40 indicates 40% of cells at the beginning of the experiment died by the end of the experiment. A value of -100 means all cells are dead at the end of the experiment.
NCI-60 Human Tumor Cell Lines Screen was performed using the standard one-dose NCI protocol, which is described in more detail at https://dtp.cancer.gov/discovery_development/nci-60/default.htm.
Compounds with GIPRCNT values below 10 were considered active. Activity score was based on GIPRCNT using the following formula: […]
Score is 0 for GIPRCNT values of 100 or above, 50 for GIPRCNT values of 0, and 100 for GIPRCNT values of -100.

| Structure (SMILES) | growth |
| --- | --- |
| CS(=O)(=O)Nc1ccc(Nc2c3ccccc3nc3cc(Cl)ccc23)cc1 | 7.94% (active) |
| CNCCCNCCCN1C(=O)c2ccc3c4c(ccc(c24)C1=O)C(=O)N(CCCNCc1ccccc1OC)C3=O | 4.62% (active) |
| COc1ccc(-c2csc(NC(=O)CO[N+](=O)[O-])n2)cc1 | 97.9% (inactive) |
| Cn1c([N+](=O)[O-])cnc1C=C1C(=O)c2ccccc2C1=O | 18.4% (inactive) |
| COCCOC(=O)NC(=O)Nc1ccc(/C(=N/O)c2ccc(Cl)cc2)cc1 | 8.24% (active) |
| COc1ccc(-c2oncc2-c2cc(OC)c3c(c2)OCO3)cc1 | 16% (inactive) |
| O=C(OCc1ncc(-c2ccc(C(F)(F)F)cc2)c(NC2CCCCCC2)n1)c1c(F)c(F)c(F)c(F)c1F | 15.7% (inactive) |
| COc1ccc2nc(NC(=O)Nc3c(F)cccc3F)sc2c1 | 96.1% (inactive) |
| COc1ccc(/C(CS(=O)(=O)c2ccccc2)=N\O)cc1 | 96.3% (inactive) |
| Cc1ccc2c(c1)-c1cc(C)nn1-c1ccc(C#N)cc1O2 | 46.2% (inactive) |
| CN(C1c2ccccc2Oc2ccccc21)S(=O)(=O)c1cc(Cl)ccc1Cl | 42.7% (inactive) |
| O=c1c2cccc3c(Nc4ccc(Br)cn4)ccc(c32)c2nc3ccccc3n12 | 97.9% (inactive) |
| FC(F)(F)c1ccc(-c2cnc(Cl)nc2NCc2cc(C(F)(F)F)cc(C(F)(F)F)c2)cc1 | 18.8% (inactive) |
| Cn1c(=O)c2[nH]c(C(O)c3ccc(Cl)cc3)nc2n(C)c1=O (stereo not given) | 99.3% (inactive) |
| COc1ccc(C(=O)/C=C/c2cc(-c3ccc4c(c3)OCO4)n[nH]2)cc1OC | 21.6% (inactive) |
| CC(C)(C)c1ccc(OCCCCCCN2CCNCC2)cc1 | 12% (inactive) |
| CCc1ccc(-c2nnc(COc3ccc(-c4nc5cc(Cl)c(Cl)cc5[nH]4)cc3OC)o2)cc1 | 63.5% (inactive) |
| COc1ccc2nc(-c3ccccc3)cc(C(C)=O)c2c1 | 91.2% (inactive) |
| COc1cc(-c2nc3ccccc3[nH]2)ccc1OCc1nnc(-c2ccc(Br)cc2)o1 | 67.9% (inactive) |
| Cc1ccc(/C(CS(=O)(=O)c2ccc(C)cc2)=N\O)cc1 | 86.7% (inactive) |

| Structure (SMILES) | growth |
| --- | --- |
| O=[N+]([O-])c1ccc(-c2nc(-c3ccccc3)c(-c3ccccc3)n2-c2ccccc2)cc1 | 1.03% (active) |
| CCCN(CCC)CCCNC(=O)c1cc2c(-c3ccc(OC)c(OC)c3)nn(C)c2s1 | -15.9% (active) |
| COc1ccc(-c2nnc(SC/C(=N\O)c3ccccc3)o2)cc1 | 88.9% (inactive) |
| CCCCn1c(=O)[nH]c(N)c(C(c2ccc(Cl)cc2)c2c(N)[nH]c(=O)n(CCCC)c2=O)c1=O | 16.7% (inactive) |
| CC(C)OCc1cc(CN2CCN(c3cccc(Cl)c3)CC2)c(O)c2ncccc12 | -13.4% (active) |
| C[C@]12CC[C@H]3[C@@H](CCC4=CC(=O)CC[C@@]43C)[C@@H]1CC[C@@H]2c1csc(N)n1 | 42.1% (inactive) |
| Cc1ccc(NS(=O)(=O)c2ccccc2)c(NS(=O)(=O)c2ccccc2)c1 | 96% (inactive) |
| Cc1nc2ccc(-n3c(-c4ccc(Cl)cc4)nc4ccccc4c3=O)cc2n1Cc1ccccc1 | 80.2% (inactive) |
| Nc1ncc(-c2ccc(C(F)(F)F)cc2)c(NC2CCCCCC2)n1 | 31.1% (inactive) |
| CCN1CCN(c2nc(NNC(=O)c3cccc(OC)c3)nc(N3CCN(C(c4ccccc4)c4ccccc4)CC3)n2)CC1 | 48.9% (inactive) |
| O=C1CC[C@@H](C(=O)N[C@H]2CSSC[C@@H](C(=O)N/C=C/c3ccc(O)cc3)NC(=O)[C@H](Cc3ccccc3)NC(=O)[C@@H]3CCCN3C(=O)[C@@H]3CCCN3C2=O)N1 | 68% (inactive) |
| COc1ccc(-c2cc(/C=C3\C(=O)Nc4cc(Cl)ccc43)[nH]n2)cc1 | 18.6% (inactive) |
| Cn1c([N+](=O)[O-])cnc1/C=C1\Oc2ccc(Br)cc2C1=O | 5.39% (active) |
| CCN(CC)c1ccc(/C=C/C2=[N+](C)c3ccccc3C2(C)C)c(C)c1 | 4.91% (active) |
| O=C1/C(=C/c2ccc(O)cc2)CSc2ccc(Cl)cc21 | 12.4% (inactive) |
| Cc1cc(C#Cc2ccccc2)ccc1-n1c(/C=C/c2cc(O)ccc2O)nc2ccccc2c1=O | 7.82% (active) |
| CCOC(=O)[C@@H](Cc1ccccc1)NC(=O)c1[nH]c2ccc(Cl)cc2c(=O)c1C | 74.4% (inactive) |
| COc1ccc(-c2nc3sc(-c4ccccc4)c(-c4ccccc4)n3c2/C=C/c2ccc(F)cc2)cc1 | 88.1% (inactive) |
| COc1ccc(C(=O)/C=C/c2cc(-c3ccc(OC)c(OC)c3)n[nH]2)cc1OC | 3.32% (active) |
| CC(C)c1[nH]nc2c(NCc3ccc(-c4ccccn4)cc3)nc(SCCN)nc12 | -0.568% (active) |
